The list is not random: actives were taken first. Their share in the collection is about 3.9%.
D1 potentiator: human D1 dopamine receptor positive modulation; potentiation, % at 10 µM; P21728; HEK293 TREx D1 cells, calcium flux, dopamine EC20 potentiation; 360,000 tested, 0.036% active; in the data active = potentiation above about 30%; note: 0% is about no effect
Target sequence (P21728 whole entry, looked up): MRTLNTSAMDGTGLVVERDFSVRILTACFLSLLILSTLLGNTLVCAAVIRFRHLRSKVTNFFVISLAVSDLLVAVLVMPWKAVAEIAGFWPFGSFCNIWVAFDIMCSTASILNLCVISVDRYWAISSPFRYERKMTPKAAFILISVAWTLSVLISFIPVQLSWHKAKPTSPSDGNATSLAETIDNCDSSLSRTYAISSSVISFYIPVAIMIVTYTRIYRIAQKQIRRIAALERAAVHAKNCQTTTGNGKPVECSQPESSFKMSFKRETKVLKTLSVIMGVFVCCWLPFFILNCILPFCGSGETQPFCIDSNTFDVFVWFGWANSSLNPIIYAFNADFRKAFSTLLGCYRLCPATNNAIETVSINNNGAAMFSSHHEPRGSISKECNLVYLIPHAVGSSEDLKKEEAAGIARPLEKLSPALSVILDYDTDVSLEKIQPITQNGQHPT
Eya2 phos inh: Eya2 (human) phosphatase inhibition | 330,000 tested, 0.006% active | recombinant Eya2, OMFP fluorescence dephosphorylation (OMFP is methylfluorescein phosphate) | AID 488837 | O00167 | Potency, µM (doses to about 76.9 µM), for inactives: at the top dose activity, negative = inhibition, usual class: inhibitors; note: potency is the fitted concentration of half-maximal effect; % is set by controls: 0 for no effect and ±100 for the full control effect
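Eya2 (0.2 uM) preincubated 10 min at ambient with compound, then OMFP substrate added at 50 uM; 10 min reaction in 50 mM HEPES pH 7.5, 50 mM NaCl, 5 uM MgCl2, 0.05% BSA, 1 mM DTT. Fluorescence read at Ex 485/Em 525 nm.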
D1 ag: agonists of human D1 dopamine receptor; P21728; HEK293 T-REx D1 cells, calcium flux, agonist mode; activation, % at 2 µM; 360,000 tested, 1% active; in the data active = activation above about 30%; note: 0% is about no effect
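Tetracycline-induced HEK293 TREx D1 cells, force-coupled to calcium signalling, were dye-loaded with a no-wash calcium kit. Compound was pin-added after a 10 s baseline. Fluorescence was read kinetically at 1 cycle/s for 180 s, with calcium rises flagged as agonism.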
D1 antagonist: antagonists of human D1 dopamine receptor; activity change, negative = inhibition, % at 10 µM; P21728; 360,000 tested, 3.2% active; HEK293 TREx D1 cells, calcium flux, dopamine EC80; hits give low values; in the data active = activity change below about -30%; note: % is set by controls: 0 for no effect and ±100 for the full control effect
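Calcium flux readout: force-coupled, inducible Hek293 Trex D1 line, cells induced overnight at 30 C with tetracycline, dye-loaded 30–90 min at RT. Antagonism scored against EC80 dopamine challenge given 180 s after compound.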
USP2a inh: USP2a (human) protease inhibition | USP2 core, Ub-CHOP2 coupled fluorogenic reporter, 485/531 | Potency, µM (highest dose often 38.3 µM), without a hit: at the highest dose activity change, negative = inhibition, actives largely listed as inhibitors | 330,000 tested, 0.01% active | AID 463254;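 note: potency is the fitted concentration of half-maximal effect; plate controls were DMSO wells for no effect and full inhibition by NEM control for full effect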
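Deubiquitinase activity read as fluorescence (485/531 nm) after Ub-CHOP2 cleavage activates the enterokinase reporter on its substrate; USP2 core 10nM, Ub-CHOP2 and substrate 25nM each, 30min compound preincubation then 60min RT; data normalized to NEM, curves fitted.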
GALK inh: blocks human galactokinase activity | Potency, µM (series often up to 57.5 µM), without a hit: top-dose activity change, negative = inhibition, usual class: inhibitors | P51570 | Purified GALK, Kinase-Glo residual ATP luminescence | 270,000 tested, 0.007% active | AID 1868; note: potency is the fitted concentration of half-maximal effect; % is set by controls: 0 for no effect and ±100 for the full control effect
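The enzyme phosphorylates galactose (100 uM) using ATP (35 uM); inhibition is detected as higher residual ATP, quantified by bioluminescence after 1 h reaction at room temperature, pH 8.0.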
An asterisk follows results filed as active; ? = inconclusive; / = not tested or not shown; ! = not active in a repeat. Unless noted, calls come from the whole dose curve; as a rule, active = well fitted inhibition curve with a large enough effect; inconclusive = small, poorly fitted or top-dose-only effect, or effect the other way; inactive = flat fitted curve, though single readings scatter.

SMILES	D1 potentiator	Eya2 phos inh	D1 ag	D1 antagonist	USP2a inh	GALK inh
C[C@H](NC(=O)c1nc[nH]c1C(=O)N[C@@H](Cc1ccccc1)C(=O)OCc1ccccc1)C(=O)OCc1ccccc1	-1	-5%	18	-31*	-7%	/
CCOc1cccc(-c2c(C(=O)N/N=C(\C)c3cccs3)nnn2-c2nonc2N)c1	12	-2%	95*	40	2%	3%
Cc1c(Br)c([N+](=O)[O-])nn1CC(=O)Nc1ccc(CC#N)cc1	-12	?	3	-13	0%	3%
CC(=O)Nc1cccc(C(=O)OCC(=O)NC2CCCCCCC2)c1	-5	-7%	6	-39*	-5%	/
CCc1nn(CC(=O)NCC(C)c2ccccc2)c(=O)c2cc3c(OC)cccc3n12 (configuration not stated)	-4	/	0	15	/	/
CCc1ccc(CNC(=O)CN2CCSc3ccccc32)cc1	0	/	4	1	/	/
O=C(CSc1nnnn1-c1cccc(Cl)c1)Nc1ccc2c(c1)CCC2	8	-7%	5	17	3%	1%
COc1cccc(C2CC(=O)Nc3c2c(=O)[nH]c2nc4ccccc4n32)c1 (configuration not stated)	-1	/	-1	3	/	/
Cc1ccc(-c2nnc(SCC#N)n2N)cc1	10	15%	0	-33*	4%	-4%
Cc1ccc(NC(=O)Cc2nn(C)c(=O)c3ccccc23)cc1F	-6	-6%	17	-66*	-1%	-1%
COc1ccccc1NC(=O)Nc1ccc(N2CCOCC2)cc1	0	0%	-1	-43*	-1%	-2%
O=C(Nc1ccc(Cl)cc1)Nc1ccc(Cl)c(Cl)c1	-9	-14%	12	-34*	-1%	/
CC(=O)c1cccc(NC(=S)N2CCc3ccccc32)c1	1	-1%	2	-32*	0%	-6%
CC(Sc1nnnn1-c1ccccc1)C(=O)Nc1ccc(N2CCN(C)CC2)cc1 (configuration not stated)	-14	-6%	10	-37*	2%	11%
CCOc1ccc(C2=Nn3c(nnc3-c3ccccn3)SC2)cc1	-2	-7%	1	8	1%	2%
Cc1ccc(CNC(=O)CSc2nc3ccccc3nc2Cc2ccc(C)cc2)cc1	-2	/	1	3	/	/
N#CC(C#N)=C1C=CC=CN1/C(=C\c1ccco1)C(=O)c1ccc(-c2ccccc2)cc1	-5	-8%	1	-20	0%	-5%
O=S(=O)(c1ccc(NC(=S)N2CCN(c3ccccc3F)CC2)cc1)N1CCOCC1	-12	7%	11	-31*	7%	0%
COc1ccc(OC)c(-c2csc(NC(=O)COC(=O)C3(C)CC3(Cl)Cl)n2)c1 (configuration not stated)	-6	11%	2	-48*	1%	/
Cc1ccc(-n2c(SCC(=O)NCc3ccccc3)nc3n[nH]c(C)c3c2=N)cc1Cl	-9	/	6	1	/	/
CC(NC(=O)C12CC3CC(CC(C3)C1)C2)c1ccc(F)cc1 (configuration not stated)	9	0%	-3	-51*	-6%	-1%
N#CCCn1nc(-c2ccccc2)cc1Nc1ccccc1NC(=O)C(F)(F)F	-5	-3%	22	12	1%	1%
COc1ccc(N(Cc2cccs2)C(=O)COc2ccc(C(C)C)cc2)cc1	-1	/	22	-18	/	/
COc1cc(OC)c(NS(=O)(=O)c2ccc3c(c2)NC(=O)CCS3)cc1Cl	2	/	15	-38*	/	/
COc1ccc([N+](=O)[O-])cc1Nc1c2ccccc2nc2ccccc12	-10	6%	1	-41*	3%	7%
SMILES	D1 potentiator	Eya2 phos inh	D1 ag	D1 antagonist	USP2a inh	GALK inh
COc1ccc(NC(=O)C2CCCN(c3nc(C)cc(C)n3)C2)cc1 (configuration not stated)	0	3%	2	-4	0%	0%
Cc1ccc2occ(CC(=O)N3CCN(c4cccc(Cl)c4)CC3)c2c1	0	/	7	-2	/	/
COc1ccc(N2C(N)=NC(N)=NC2(C)C)cc1	0	18%	1	-3	-4%	0%
CC1/C(=N/O)C(CN(C)C)C2CC1C2(C)C (configuration not stated)	-1	6%	7	-1	1%	0%
CSc1ccc(CNC(=O)CCn2c(=O)c3cccn3c3ccc(F)cc32)cc1	-1	/	2	-17	/	/
CN(C(=O)c1ccno1)c1nnc(-c2ccccn2)s1	-12	-3%	0	-35*	0%	5%
COc1ccccc1CNC(=O)C1CCCN(S(=O)(=O)c2ccc3c(c2)CCCN3C(C)=O)C1 (configuration not stated)	-3	/	-1	19	/	/
CCOc1cccc2sc(N(Cc3cccnc3)C(=O)c3ccco3)nc12	-4	/	-3	/	/	/
O=C(N/N=C/c1ccc(-c2ccccc2)o1)c1ccccc1O	-12	-22%	9	-32*	1%	2%
CCN(CC)S(=O)(=O)c1ccc(O)c(C(=O)OCC(=O)NC2CCCC2)c1	-9	12%	0	-66*	0%	-2%
Cc1ccc(S(=O)(=O)N(C)c2ccc(C(=O)Nc3cccc(C)n3)cc2)cc1	-6	-2%	7	-21	-1%	2%
Clc1ccc(-c2nc3nc4ccccc4nc3n2Cc2ccco2)cc1	-10	-7%	2	-41*	1%	-3%
COc1ccccc1C(=O)NNC(=S)NC(=O)c1sc2ccccc2c1Cl	9	4%	213*	9	2%	2%
CCOc1ccc(C(=O)Nc2cccc(OCc3cc(=O)n4ccccc4n3)c2)cc1	-3	/	-2	-17	/	/
Cc1cc(C)c2c(c1)/C(=N/NS(=O)(=O)c1ccccc1)CCC2	7	-28%	6	-97*	-1%	1%
CC(C)Cn1c(Cc2ccccc2)n[nH]c1=S	-2	5%	33*	-35*	0%	-3%
COc1cccc(N2C(N)=NC(N)=NC2(C)C)c1	0	-16%	0	-54*	0%	0%
CCC(CC)C(=O)Nc1ccc(-c2cn3cccnc3n2)cc1	-4	2%	0	-31*!	1%	0%
CCOc1ccccc1CNC(=O)c1ccc2nc(Cc3ccc(OC)cc3)oc2c1	-2	/	16	-3	/	/
O=C(Nc1cccc(Cl)c1)Nc1csc([N+](=O)[O-])c1	-4	2%	27	-47*	5%	-6%
Cc1nc2c(-c3ccc(F)cc3)c(C)nn2c(C)c1CCC(=O)Nc1ccccc1	-10	-1%	2	-19	-2%	5%

Compound activity as filed in PubChem BioAssay.
